Compound activity: PubChem, National Center for Advancing Translational Sciences (NCATS)
GLP-1R inv ag: acts as inverse agonist at human GLP-1 receptor | HEK293 GLP-1R CRE-luciferase, luminescence, 24 h; GLP-1R form is constitutively active | 410,000 tested, 1.6% active | Potency, µM (highest dose often 38.3 µM), inactives show at the highest dose activity change, negative = inhibition, hits mostly inhibitors | P43220 | AID 624417; note: % is set by controls: 0 for no effect and ±100 for the full control effect; nearly all actives have a fitted effect of over 55% in size
Target sequence (P43220 whole entry, looked up): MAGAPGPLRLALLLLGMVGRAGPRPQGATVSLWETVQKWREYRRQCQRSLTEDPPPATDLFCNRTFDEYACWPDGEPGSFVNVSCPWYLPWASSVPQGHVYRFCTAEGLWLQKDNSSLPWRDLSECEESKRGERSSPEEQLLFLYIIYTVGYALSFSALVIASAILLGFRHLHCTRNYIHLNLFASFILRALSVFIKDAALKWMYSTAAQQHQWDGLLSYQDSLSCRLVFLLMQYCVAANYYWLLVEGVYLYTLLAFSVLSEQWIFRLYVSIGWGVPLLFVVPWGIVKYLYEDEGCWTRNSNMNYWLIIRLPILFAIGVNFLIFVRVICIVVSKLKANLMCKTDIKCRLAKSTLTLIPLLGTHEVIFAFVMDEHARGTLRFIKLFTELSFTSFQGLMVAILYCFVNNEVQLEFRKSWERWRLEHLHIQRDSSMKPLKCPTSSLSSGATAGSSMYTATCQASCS
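Seeding at 200 cells/uL, 12 h culture, 24 hr compound treatment, then luciferase reagent and a luminescence read; cells are HEK293 stably expressing a constitutively active GLP-1R plus cAMP-responsive luciferase.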
ATXN viability: reduces viability in counter-screen for ATXN expression inhibitors | Potency, µM (titrated, usually from 56.7 µM), most hits filed as cytotoxic | S2 cells (HEK-293 line with an ATXN2-luciferase reporter) viability, CellTiter-Fluor protease fluorescence, 24 h | AID 651635 | 400,000 tested, 0.49% active; note: nearly all actives have a fitted effect of over 40% in size
TGFb SMAD3 inh: inhibitors of TGF-b signaling; HepG2 CAGA-GFP TGF-b/SMAD3 reporter, GFP fluorescence, 18 h; TGF-beta stimulated, 500 pg/mL final; Potency, µM (series often up to 46.1 µM), inactives show top-dose activity, negative = inhibition, usual class: inhibitors; 410,000 tested, 1.2% active; AID 588855; note: % is set by controls: 0 for no effect and ±100 for the full control effect; nearly all actives have a fitted effect of over 65% in size
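GFP signal (ex488/em500-530) from TGF-beta-stimulated HEPG2 CAGA-GFP cells, 500 pg/mL final, 18 h at 37 degrees C in DMEM plus 1% FBS, normalized to unstimulated and DMSO-stimulated controls.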
ATXN2 expr inh: inhibitors of ATXN2 expression. AID 1745845. 360,000 tested, 0.72% active. HEK-293 ATXN2-luciferase reporter, luminescence, 24 h. Potency, µM (top dose mostly 57 µM), without a hit: top-dose activity change, negative = inhibition, actives largely listed as inhibitors; note: % is set by controls: 0 for no effect and ±100 for the full control effect; nearly all actives have a fitted effect of over 55% in size
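ATXN2-luciferase reporter cells (luciferase flanked by upstream and downstream ATXN2 gene portions) were treated 24 h at 37 °C with compounds at up to 57 uM. SteadyGlo luminescence gave expression; GF-AFC fluorescence gave viability.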
GLP1R ag: activates the human GLP-1 receptor | HEK293 GLP-1R CRE-luciferase, luminescence, 4-6 h; cells express a hypersensitive GLP-1R form | P43220 | 380,000 tested, 0.007% active | Potency, µM (titrated, usually from 45.6 µM), inactives show at the top dose activation, usual class: activators; note: % of control where 0% means no effect
HepG2 viability: kills HepG2 cells in TGF-b inhibitor counter-screen | Potency, µM (top dose mostly 46.1 µM), without a hit: top-dose activity change, negative = cytotoxicity, usual class: cytotoxic | AID 588856 | 410,000 tested, 0.76% active | HepG2 CAGA-GFP viability, ATP luminescence, 18 h
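CellTiter-Glo luminescence gave cytotoxicity after 18 hours at 37 degrees C. The cells were HepG2 CAGA-GFP in 1% FBS DMEM, stimulated with 500 pg/mL TGF-beta after compound addition. %Activity was normalised to no-cell wells (complete cell-killing) and DMSO (no toxicity), and curves were fitted and classified.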
The depositor's hits bear a star; i = inactive; ? = inconclusive; · = not tested or not shown; [ ] = dose if it differs, or a comment. Compounds with a hit are over-represented: about 3.7% of the library has one in this group of screens. Calls come from the whole dose curve; as a rule, active = well fitted curve in the direction sought with a large enough effect; inconclusive = small, poorly fitted or top-dose-only effect, or another doubt; inactive = no such curve, though single readings can be large; an effect the other way counts as inactive or inconclusive. Potency is the fitted concentration of half-maximal effect.

SMILES | GLP-1R inv ag | ATXN viability | TGFb SMAD3 inh | ATXN2 expr inh | GLP1R ag | HepG2 viability
CC1CCN(C(=S)c2cn(Cc3ccc(F)cc3)c3ccccc23)CC1 | 7.1µM* | ? | -8% | -24% | -1% | -5%
O=C(Nc1ccn(CCCN2CCN(Cc3cccc4ccccc34)CC2)c(=O)n1)OCc1ccccc1 | 7.9µM* | · | ? | 28µM* | 2% | -71%
Cc1ccc(NC(=O)CN2C(=O)CSc3ccc(S(=O)(=O)N4CCCCC4)cc32)cc1 | 5µM* | ? | 3% | -21% | -1% | 14%
CCOc1ccc(-c2n[nH]c(C)c2-c2ccccc2OC)c(O)c1 | 5µM* | i | -11% | -28% | 5% | -34%
CCN(CC)CCC(c1ccc(N(C)C)cc1)c1c(OC)cc(OC)c2c(-c3ccccc3)cc(=O)oc12 (stereo not drawn) | -23% | ? | ? | ? | -4% | -92%
O=S1(=O)CCS(=O)(=O)C1c1ccccc1 | 11µM* | ? | ? | 20% | -9% | -62%
Cc1oc(-c2ccccc2NC(=O)c2ccsc2)nc1CN(C)Cc1ccc2c(c1)CCCN2C | · | i | · | · | · | ·
COc1ccc(C2NN=C(c3c[nH]c4ccccc34)C2O)cc1 (stereo not drawn) | ? | i | ? | · | 6% | -25%
COc1ccc(C2=NC(C)(C)N(CC(=O)Nc3cc(OC)cc(OC)c3)C2=O)cc1 | 4% | · | · | · | · | -2%
CC(=O)n1nnc2ccccc21 | · | · | -15% | · | · | 4%
O=C1CCC(/C=C/c2ccccc2)=NN1Cc1ccc(Cl)c(Cl)c1 | 0% | i | ? | -1% | 7% | -12%
COc1ccc(O)c(/C=N/NC(=O)c2ccc(CSc3nc(C)cc(C)n3)cc2)c1 | ? | i | ? | 4.5µM* | 13% | -37%
CCCC1=NN(C(=O)C(=O)Nc2ccc(Br)cc2)C(O)(C(F)(F)F)C1 (stereo not drawn) | 7.1µM* | ? | ? | ? | 12% | -78%
COC(=O)C(NS(=O)(=O)CCl)C(C)C (stereo not drawn) | · | · | 6% | · | · | 1%
Cc1nc2nc(SCC(=O)NCCCN3CCCCC3)nn2c(C)c1Cc1ccccc1 | -23% | i | 1% | 2% | 13% | -18%
CC1CCN(CC(=O)Nc2nc(-c3ccccc3)cs2)CC1 | 5.6µM* | i | ? | 11% | -8% | -27%
CCOC(=O)c1c(-c2ccc(OC)cc2)csc1NC(=O)CSc1ccccc1 | 4.5µM* | i | 0% | 0% | 0% | -48%
CC(=O)NC(c1ccc(C(C)C)cc1)c1ccc2cccnc2c1O (stereo not drawn) | ? | ? | ? | 3.2µM* | 12% | -54%
COc1ccc(C(=O)NC(Nc2ccc(C)cc2)C(Cl)(Cl)Cl)cc1 (stereo not drawn) | 0% | i | 11µM* | -20% | -7% | -6%
Cc1cc(C)cc(OCC(=O)N2N=C(C(F)(F)F)CC2(O)C(C)(C)C)c1 (stereo not drawn) | ? | i | ? | ? | -13% | 18µM*
C[N+]1(CC(=O)c2cccc([N+](=O)[O-])c2)CCOCC1 | · | · | -6% | · | · | 3%
CCOc1ccc(Nc2nc(N)c(C(=O)c3ccccc3Cl)s2)cc1 | ? | · | 3.5µM* | · | · | -46%
O=C(NCCCN1CCN(c2ccc(F)cc2)CC1)C1COc2ccccc2C1 (stereo not drawn) | ? | i | ? | -20% | · | -33%
O=C(Nc1cccc(F)c1)NC1CC2CCCC(C1)N2C1CC1 (stereo not drawn) | -21% | i | -1% | 4% | -1% | 6%
Cc1cc(Br)cc2c1N(Cc1ccccc1OC(C)C)C(=O)C2=O | ? | · | · | · | · | 10µM*
SMILES | GLP-1R inv ag | ATXN viability | TGFb SMAD3 inh | ATXN2 expr inh | GLP1R ag | HepG2 viability
O=C(NC1CCN(Cc2ccccc2)CC1)c1cccc(S(=O)(=O)Nc2ccc(Br)cc2)c1 | ? | ? | ? | -17% | -4% | -41%
N#C/C(=N/Nc1ccc([N+](=O)[O-])cc1)C(=N)N1CCCCC1 | ? | i | -20% | 89%[11.3 µM] | 5% | -9%
Fc1ccc(NCc2ccccc2-c2nnc(-c3ccccc3Cl)o2)cc1Cl | 16% | i | -19% | 19% | · | -3%
Cc1ccc(S(=O)(=O)Cc2ccc(C(=O)NCCc3ccc(Cl)cc3)o2)cc1 | 10µM* | ? | ? | ? | -2% | -11%
CCN(CCCNC(=O)c1cc2cc3ccc(C)cc3nc2s1)c1ccccc1 | -27% | i | 6.3µM* | 17% | 1% | -28%
O=C(CCc1ccccc1)NC(c1cccs1)c1cc(Cl)c2cccnc2c1O (stereo not drawn) | ? | · | ? | 13µM* | 0% | -1%
COC(=O)C(Cc1ccccc1)NC(=O)C(CC(C)C)NC(=O)OC(C)(C)C (stereo not drawn) | -17% | ? | -38% | 1% | 4% | -10%
O=C(NCc1ccccc1Cl)C(=O)NCC(c1cccs1)S(=O)(=O)c1cccs1 (stereo not drawn) | ? | · | -3% | · | · | -21%
Cc1oc(-c2ccc(Cl)cc2)nc1CS(=O)CC(=O)N1CCN(c2cccc(C(F)(F)F)c2)CC1 (stereo not drawn) | 3% | · | 8.9µM* | · | · | 20µM*
COc1ccc(C(CCN2CCCC(C)C2)c2c(OC)cc(OC)c3c(-c4ccccc4)cc(=O)oc23)cc1 (stereo not drawn) | ? | · | ? | ? | 9% | -44%
COc1ccc(C2c3[nH]c4ccccc4c3CCN2Cc2ccoc2)c(F)c1 (stereo not drawn) | 4.5µM* | i | ? | 82% | -1% | -29%
Clc1ccc(-c2csc(Nc3ccccc3)[n+]2Cc2ccco2)c(Cl)c1 | 2.8µM* | i | ? | · | -5% | 1%
